Pf Dd2 growth – blocks in vitro growth of P. falciparum Dd2. P. falciparum Dd2 growth, SYBR Green, 72 h. Potency, µM (highest dose often 28.9 µM), for inactives: top-dose activity, negative = inhibition, most hits filed as inhibitors. 120,000 compounds, 4.3% hits; active = well fitted inhibition curve with a large enough effect;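 also: plate controls were DMSO vehicle for no effect and reference drug for full effect; nearly all actives have a fitted effect of over 65% in size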
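Readout: SYBR Green fluorescence, 485 nm excitation, 535 nm emission, after ~16 h lysis at 37C. Before that, Dd2-infected red cells (2.5% hematocrit) grew 72 h with compound, 29 uM top final concentration.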
Starred values were filed as active, the others as inactive; [ ] = another dose, or the depositor's remark. The entries come from a sample that favours hits as a whole. Potency is read from the fitted curve at half-maximal effect.

For CCCN1C(=O)Cc2cc(C(=O)NCc3ccco3)ccc21 the results were Pf Dd2 growth -18.7%.
Screening COc1ccc2c(Sc3ccccc3)c(C(=O)NCCCN3CCCCC3)[nH]c2c1 returned Pf Dd2 growth 11.2µM*.
Cc1ncsc1CN1C[C@@H](NC(=O)c2cccnc2)C[C@H]1CO was read as Pf Dd2 growth 9.3%.
Screening COc1ccc(-c2noc([C@@H]3CCCN3C(=O)c3ccc(OC)c(F)c3)n2)cc1 returned Pf Dd2 growth inactive.
Screening Cn1c(=O)c2c(ncn2CC(=O)N2CCC(CCOc3ccc(F)cc3)C2)n(C)c1=O (stereo not drawn) returned Pf Dd2 growth -7.5%.
O=C(O)[C@]12CN(Cc3ccncc3)C[C@H]1CN(C1CCOCC1)C2 was read as Pf Dd2 growth -12.3%.
`Cc1ccc(C2(O)CCN(C(=O)c3ccc4ncccc4c3)CC2)nc1` gave Pf Dd2 growth 3.98µM*.
Screening COc1ccccc1CNC(=O)Cn1c(=O)ccc2cc(S(=O)(=O)N3CCC(C)CC3)ccc21 returned Pf Dd2 growth 11.2%.
Cc1nc([C@@H]2CN(C(=O)CN3CCCCCC3)C[C@H]2C(N)=O)n[nH]1 was read as Pf Dd2 growth 3.7%.
For Cc1ccc(NCc2ccccc2-c2nnc(-c3ccccc3Cl)o2)cc1Cl the results were Pf Dd2 growth -24.4%.
For O=C1Nc2ccccc2CN(Cc2ccc(Cl)cc2)C12CCNCC2 the results were Pf Dd2 growth 7.08µM*.
`O=C1c2[nH]nc(-c3ccccc3O)c2C(c2ccccc2F)N1Cc1ccncc1` (stereo not drawn) gave Pf Dd2 growth 19.4%.
Cc1ccc(Cl)cc1-n1ncc2c(NCCCc3ccccc3)ncnc21 was read as Pf Dd2 growth 20.3%.
For CC(=O)N1CC2(CCCCN2C2COC2)Cc2ccccc21 (stereo not drawn) the results were Pf Dd2 growth 9.1%.
For CCCN1C(=O)c2[nH]nc(-c3ccc(F)cc3)c2C1c1ccccn1 (stereo not drawn) the results were Pf Dd2 growth -15.0%.
CN(C(=O)Cn1cccc1-c1nc(-c2ccc(F)cc2)no1)c1ccccc1 was read as Pf Dd2 growth -3.3%.
CC[C@H]1CN(C(=O)NC2CCCCC2)CC[C@H]1CC(=O)Nc1nccs1 was read as Pf Dd2 growth inactive.
`Cc1cnc(CC2CCCNC2)n1Cc1ccc(F)cc1` (stereo not drawn) gave Pf Dd2 growth -26.0%.
CCCn1cc(-c2ccncc2)cc1C(=O)NCc1ccc(C)o1 was read as Pf Dd2 growth -0.6%.
For CCC(=O)N1CCc2cc(Br)cc(S(=O)(=O)CCC(=O)Nc3cccc(CC)c3)c21 the results were Pf Dd2 growth inactive.
`Cc1ccc2c(c1)-c1c(c(C(=O)N3CCN(c4cc(Cl)ccc4C)CC3)nn1C)CS2` gave Pf Dd2 growth 10µM*.
O=C(CN1CCCc2nc(C3CC3)ncc2C1=O)NCCCN1CCOCC1 was read as Pf Dd2 growth 13.3%.
`COC1CCC12CCN(C(=O)c1cccn1C)CC2` (stereo not drawn) gave Pf Dd2 growth 7.8%.
Screening O=C1NCCCCCN(C(=O)CN2CCOCC2)[C@H]2CCC[C@@H]12 returned Pf Dd2 growth 8.4%.
For NCc1cccc(-c2cc(F)cc(F)c2)c1 the results were Pf Dd2 growth 10µM*.
Screening COc1ccc(CN(C(=O)Nc2cccc(OC)c2)C2CCN(C(C)=O)CC2)cc1 returned Pf Dd2 growth -5.4%.
Screening Cn1cnc(S(=O)(=O)N2CCCC(C(=O)NC3CCCC3)CCNC(=O)CC2)c1 (stereo not drawn) returned Pf Dd2 growth -13.7%.
`Cc1cccc(S(=O)(=O)c2cn(Cc3ccccc3)c3cc(N4CCCC(C)C4)c(F)cc3c2=O)c1` (stereo not drawn) gave Pf Dd2 growth inactive.
Cc1cnc(C(=O)NC2C[C@H]3CC[C@@H](C2)N3C(=O)Cc2c(C)noc2C)cn1 (stereo partly drawn) was read as Pf Dd2 growth 5.0%.
`O=C(NC1CC(=O)N(CCc2ccc(F)cc2)C1)C1CCCCC1` (stereo not drawn) gave Pf Dd2 growth 5.9%.
For Cc1cc(C)cc(NC(=O)c2cnn(-c3ccc(C)c(C)c3)c2C2CCNCC2)c1 the results were Pf Dd2 growth 3.98µM*.
`COCCn1c(C)cnc1CCNC(=O)c1ccc(OC)nc1OC` gave Pf Dd2 growth inactive.
CN1C(=O)[C@H]2CN(Cc3c[nH]c4ccccc34)C[C@H]2C1=O was read as Pf Dd2 growth 8.7%.
`Cc1nc2c(c(-c3ccc(O)cc3)n1)CN(Cc1ccccn1)CCC2` gave Pf Dd2 growth inactive.
COc1ccc(-c2nc(N3CCOCC3)cc3c2CN(Cc2ccccc2)C3=O)cn1 was read as Pf Dd2 growth -10.3%[44.1 µM].
COc1ccc(S(=O)(=O)N2CCC(c3noc(-c4ccncc4)n3)C2)cc1 (stereo not drawn) was read as Pf Dd2 growth 2.4%[5.79 µM].
COc1cc(OC)cc(-c2cc3nc(C)c(CCC(=O)Nc4ccc(C(C)=O)cc4)c(C)n3n2)c1 was read as Pf Dd2 growth inactive.
For c1ccc(-c2ccc3ncc(Nc4cccnc4)n3n2)cc1 the results were Pf Dd2 growth 1.58µM*.
Screening CNC(=O)[C@@H]1CN(C(=O)CCc2nc3ccccc3s2)C[C@H]1c1nc(C)no1 returned Pf Dd2 growth 8.4%.
For O=C1N(C2CCN(Cc3ccc(C(F)(F)F)cc3)CC2)Cc2cccn21 the results were Pf Dd2 growth -20.2%.
`CCOc1ccc2c(c1)c(=O)c(S(=O)(=O)c1ccc(C)cc1)cn2CC(=O)Nc1ccc(C)cc1` gave Pf Dd2 growth inactive.
For N#CC1CCN(C(=O)c2nc(-c3ccccc3)c3ccccn23)CC1 the results were Pf Dd2 growth inactive.
For CCOC(=O)N1CCc2c(sc(NCc3ccc(N(CC)CC)cc3)c2C(=O)Nc2cc(OC)ccc2OC)C1 the results were Pf Dd2 growth 7.94µM*.
Screening CCc1cccc(NC(=O)Cn2c(N3CCOCC3)nc(COC)cc2=O)c1 returned Pf Dd2 growth inactive.
`Cc1ccc(-c2cc3c(=O)n(CCNC(=O)Cc4cccc(F)c4)ccn3n2)c(C)c1` gave Pf Dd2 growth -0.4%.
For COc1cccc(S(=O)(=O)N2C[C@@H](F)C[C@H]2C(=O)N2CCCCC2)c1 the results were Pf Dd2 growth 6.0%.
For CC(C)(C)C(=O)N1CCC2(CC1)CC(c1ccccc1)C(=O)N(C1CC1)C2 (stereo not drawn) the results were Pf Dd2 growth -12.4%.
Screening CCc1cccc2c(C(CC(=O)N3CCCCC3)c3cccc(C)c3)c[nH]c12 (stereo not drawn) returned Pf Dd2 growth inactive.
For COc1ccc(-n2nc(C(=O)Nc3ccc(Br)cc3C)c3c4ccccc4n(C)c3c2=O)cc1 the results were Pf Dd2 growth 44.2%.
Screening CCOC(=O)c1cc(-c2ccccc2)n(CC(=O)Nc2ccc(CC)cc2)c1C returned Pf Dd2 growth inactive.
`CCOc1ccccc1NC(=O)C1=C(C)Nc2ncnn2C1c1cccs1` (stereo not drawn) gave Pf Dd2 growth 1.1%.
Cc1ccccc1N1CCN(C(=O)c2cc3cn(C4CC4)cc3s2)CC1 was read as Pf Dd2 growth -7.6%.
COc1ccccc1OCCNC(=O)C1CC(=O)N(c2n[nH]c3cccc(F)c23)C1 (stereo not drawn) was read as Pf Dd2 growth 1.1%.

Screening results from PubChem.
